Drawing on PubChem BioAssay (EPA / NIEHS), this text covers outcome for 27 molecules.

Molecules are shown by their SMILES. Calls of active or inactive are those of the source. Rule for the calls: active = hit-call score of the fitted dose curve at least 0.9, where 1 is the maximum; inactive = score below 0.9.

This experiment in a line: CCTE_Harrill_HTTr_Viability_MCF7: CCTE's 6-hour Cell Viability Assessment for the High-Throughput Transcriptomics (HTTr) Platform, in MCF-7 cells cultured in DMEM + 10% fetal bovine serum, Harrill Lab (AID 2284010). The method in brief:
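Viability measured through PI dye exclusion by high-content imaging at 6 h post-dosing.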
With `C[C@]12CC[C@H](O)CC1=CC[C@@H]1[C@@H]2CC[C@]2(C)C(=O)CC[C@@H]12`, the result was inactive.
`O=C(O)C(F)(F)C(F)(F)C(F)(F)C(F)(F)C(F)(F)C(F)(F)F`: the result was inactive.
As for `COc1cc2c(cc1OC)[C@@]13CCN4CC5=CCO[C@H]6CC(=O)N2[C@H]1[C@H]6[C@H]5C[C@H]43`, the outcome was inactive.
As for `CC(C)OC(=O)Nc1ccccc1`, the outcome was inactive.
On to `ClC1=C(Cl)[C@]2(Cl)[C@H]3[C@H]([C@H]4C=C[C@H]3C4)[C@@]1(Cl)C2(Cl)Cl`, for which the result was inactive.
For the molecule `COc1ccc(C(O)(c2cncnc2)C2CC2)cc1` (configuration not stated), the outcome was inactive.
As for `CCCCCCCCC(=O)NCc1ccc(O)c(OC)c1`, the result was inactive.
Then `COc1ccc(C=O)cc1`, with “inactive”.
For `CN(C)N=O`, the result was inactive.
`CC1CCCCC1NC(=O)Nc1ccccc1` (configuration not stated): the result was inactive.
To `CC(C)C1CCC(Cc2ccc(Cl)cc2)C1(O)Cn1cncn1` (configuration not stated) belongs “inactive”.
For the molecule `N#CCCO`, the outcome was inactive.
On to `CCOC(=O)Nc1cccc(OC(=O)Nc2ccccc2)c1`, for which the result was inactive.
Then `CCOP(=S)(OCC)Oc1ccc(S(C)=O)cc1` (configuration not stated), with “inactive”.
Turning to `NC(=O)CF`, the outcome was inactive.
With `CC1(C)Cc2cccc(O)c2O1`, the outcome was inactive.
Consider `Cc1ccc(N)cc1Cl`, for which the result was inactive.
As to `P.[In]`, the outcome was inactive.
Then `CCc1ccccc1C`, with “inactive”.
`[O-][Cl+2]([O-])O`: the result was inactive.
As for `Oc1cccc2cccnc12`, the outcome was inactive.
With `CC(Br)C(=O)O` (configuration not stated), the result was inactive.
Then `CC1(C)CCC(Cc2ccc(Cl)cc2)C1(O)Cn1cncn1` (configuration not stated), with “inactive”; and `CCCCOCCOC(C)=O`, with “inactive”.
Consider `C[C@@H](Oc1ccc(Cl)cc1Cl)C(=O)O`, for which the result was inactive.
Regarding `C=CC#N`, the result was inactive.
Take `C[C@@H]1C[C@@H]([C@H](O)CC2CC(=O)NC(=O)C2)C(=O)[C@@H](C)C1`: the outcome was inactive.
